# Test results taken from the supplement of paper PMC6555819.
# Key:
# Experiment in all cases: PBM binding z-score (relative to random genomic background probes); higher = stronger binding; sequences stand for … in GC…GCGATTGACAGCGTAGAATGAAGG
# [1] = system: FXR:RXRa (NR concentration 270 nM, RXRa partner concentration 90 nM)
# Procedure, shortened: (§1)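 Each nuclear receptor dimer, without ligand, was incubated for 1 h on custom Agilent 4×180K protein-binding microarrays. Binding was detected with antibodies against each partner (one per run), and scanned fluorescence was regression-normalized. The binding z-scores are referenced to random human genomic background probes.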
# [2] = system: LXRa:RXRa (NR concentration 270 nM, RXRa partner concentration 90 nM)
# Procedure, shortened: as §1
# [3] = system: LXRa homodimer (NR concentration 270 nM)
# Procedure, shortened: as §1
# [4] = system: LXRb:RXRa (NR concentration 270 nM, RXRa partner concentration 90 nM)
# Procedure, shortened: as §1
# [5] = system: LXRb homodimer (NR concentration 270 nM)
# Procedure, shortened: as §1
# [6] = system: PPARa:RXRa (NR concentration 270 nM, RXRa partner concentration 90 nM)
# Procedure, shortened: as §1
# [7] = system: PPARg:RXRa (NR concentration 180 nM, RXRa partner concentration 90 nM)
# Procedure, shortened: as §1
# [8] = system: PPARg:RXRa 270nM:90nM, anti-RXR (NR concentration 270 nM, RXRa partner concentration 90 nM)
# Procedure, shortened: as §1
# [9] = system: PPARg:RXRa 30nM:10nM, anti-RXR (NR concentration 30 nM, RXRa partner concentration 10 nM)
# Procedure, shortened: as §1
# [10] = system: PPARg:RXRa 90nM:30nM, anti-RXR (NR concentration 90 nM, RXRa partner concentration 30 nM)
# Procedure, shortened: as §1
# [11] = system: PPARg:RXRa DBDmut IVT, anti-RXR (DBD mutation: RXRa K156A/R161A, NR concentration 270 nM, RXRa partner concentration 90 nM)
# Procedure, shortened: as §1
# [12] = system: PPARg:RXRa IVT, anti-PPARg (NR concentration 270 nM, RXRa partner concentration 90 nM)
# Procedure, shortened: as §1
# [13] = system: PPARg DBDmut:RXRa IVT, anti-PPARg (DBD mutation: PPARg1 K132A/R137A, NR concentration 270 nM, RXRa partner concentration 90 nM)
# Procedure, shortened: as §1
# [14] = system: PPARg DBDmut IVT, anti-PPARg (DBD mutation: PPARg1 K132A/R137A, NR concentration 270 nM)
# Procedure, shortened: as §1
# [15] = system: PPARg homodimer (NR concentration 180 nM)
# Procedure, shortened: as §1
# [16] = system: PXR:RXRa (NR concentration 270 nM, RXRa partner concentration 90 nM)
# Procedure, shortened: as §1
# [17] = system: PXR homodimer (NR concentration 270 nM)
# Procedure, shortened: as §1
# [18] = system: RARa:RXR (NR concentration 270 nM, RXRa partner concentration 90 nM)
# Procedure, shortened: as §1
# [19] = system: RARa homodimer (NR concentration 270 nM)
# Procedure, shortened: as §1
# [20] = system: RARb:RXRa (NR concentration 270 nM, RXRa partner concentration 90 nM)
# Procedure, shortened: as §1
Sequence,PBM binding z-score [1],PBM binding z-score [2],PBM binding z-score [3],PBM binding z-score [4],PBM binding z-score [5],PBM binding z-score [6],PBM binding z-score [7],PBM binding z-score [8],PBM binding z-score [9],PBM binding z-score [10],PBM binding z-score [11],PBM binding z-score [12],PBM binding z-score [13],PBM binding z-score [14],PBM binding z-score [15],PBM binding z-score [16],PBM binding z-score [17],PBM binding z-score [18],PBM binding z-score [19],PBM binding z-score [20]
CCTGCTAGGTCATGGTCAGCTAATCTACAGTATG,3.81,2.6,0.19,1.83,-0.244,3.52,2.37,2.98,0.934,1.97,4.5,4.22,0.0201,0.284,0.79,1.41,0.115,2.34,0.369,3.95
TCATATAGATAAACAGGTGAAAGTCCGTAAGTTA,1.22,1.04,0.611,1.09,0.473,1.69,1.41,2.83,4.51,3.77,2.87,1.36,0.902,1.03,1.33,1.07,0.573,1.37,1.53,0.536
TCATATAGGTAAAGTTGAAAGTCGAACGATATGA,0.231,0.886,-0.186,0.68,-0.123,2.11,1.9,3.23,3.72,3.52,3.68,2.66,1.6,1.18,0.5,0.661,0.0596,0.908,0.307,1.08
CGTCCAAGGTCGGAGAGGTCAGTGAATGCCGAGT,2.9,3.06,1.09,2.53,-0.761,3.1,0.524,2.01,0.133,1.16,0.725,1.17,-0.739,-1.35,1.93,4.6,7.89,3.59,1.21,3.76
CGTCCAAGGTCAATGCTAGGTTAGTGAAAGCATT,6.49,4.7,0.436,3.76,0.627,5.08,3.32,4.3,1.15,2.85,2.98,3.27,0.204,-0.204,2.37,3.78,0.753,3.88,0.52,5.04
TCTGCTAGGTCAACGATGGTCAGATAATCTGCTA,3.65,2.85,0.0239,1.94,0.0958,3.3,2.82,3.22,2.1,2.55,4.35,4.34,-0.0109,0.256,1.82,2.15,-0.779,2.44,-0.13,4.26
TCAGATAGGTGAAGGTAACTCAGGTACGCAGTCG,0.487,1.73,-0.148,0.791,-0.21,1.32,1.01,2.26,3.97,3.01,3.31,1.87,0.193,-0.0331,0.849,0.435,0.291,0.668,0.648,1.1
TCTGCTAGGTCAACGATGGTGAGCTAATCTGCTA,2.96,1.8,-0.337,1.15,-0.262,2.95,2.17,3.07,1.74,2.39,4.06,4.11,0.101,-0.356,0.2,0.739,-1.18,1.68,-1.07,3.98
GATACAGGGTCCAGGCCAGAGTACGCGTATTGAT,-0.251,-0.534,-0.485,-0.738,-0.692,-0.292,0.664,-0.347,-0.488,-0.478,-0.66,-0.0913,-0.12,-0.0353,0.34,-0.441,-0.03,-0.412,-0.345,0.355
GCTGCTAGGTCAACTGATGGTTAGCTAAAGCTCG,4.53,2.96,0.0508,1.97,0.22,3.58,2.88,3.09,0.818,1.99,5.04,4.29,1.41,-0.602,1.62,1.55,-0.971,2.73,-0.0413,4.31
TCTATTAGTTGATTCGGGCAACCGAAACAGCGGA,0.597,0.339,0.411,0.655,0.739,0.742,-0.102,1.84,3.9,2.85,1.91,0.598,0.957,0.979,0.106,0.3,0.223,0.414,0.742,0.671
GTACCAAGGAGAATAGGTCGTTGATGAGTAGGCG,-0.287,-0.0565,-0.284,-0.316,-0.56,0.108,0.546,0.112,-0.237,-0.0411,-0.462,-0.173,-1.64,-0.217,0.315,0.103,-0.146,0.0615,0.574,0.136
TGAATGAGGTTAGAGATCAGGGAACGTGGCGTCG,0.893,0.556,-0.223,0.296,0.27,2.47,2.82,4.06,2.73,4.07,0.771,2.14,0.576,0.367,0.476,0.397,-0.359,1.29,-0.00359,1.3
CGAACTAGGTCATACAGGACAGTGAATACATTGA,3.71,2.61,0.562,1.97,0.184,4.67,7.62,6.24,3.84,5.74,8.15,8.47,4.73,2,1.93,1.48,0.551,2,0.758,3.5
